Experimental findings from PubChem BioAssay AID687001 (Broad Institute, 2013) are described below.

Measured potencies and affinities stand elsewhere. Calls of active or inactive are those of the source.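 The calls were made as follows: active = signal-lowering compounds whose fitted half-maximal concentration is at or below twice the top tested dose in every run; inconclusive = runs disagree, flat 30 to 70% inhibition, or poor curve fit; inactive = the rest.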

The experiment deals with Protein S100-A4 (Homo sapiens) (UniProt P26447). Put plainly: S100A4-myosin IIA binding inhibitor potency, dose response, biochemical, fluorescence polarization, cherry-picked hits (AID 687001). Particulars: FP, S100A4/TAMRA-myosin IIA peptide binding; series mostly up to 11 µM. For orientation: Polarisation of emitted light reports the rotation of a fluorescent probe.
Chain of Protein S100-A4 (Homo sapiens) (P26447 whole entry, looked up): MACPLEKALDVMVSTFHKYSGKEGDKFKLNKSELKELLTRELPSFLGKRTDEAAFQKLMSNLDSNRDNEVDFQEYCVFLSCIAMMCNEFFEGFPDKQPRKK
For the compound `c1ccc(-c2ccncc2)cc1`, the outcome was inactive. The result for `O=[N+]([O-])c1cc(Cl)c(Cl)cc1Cl` reads “inactive”; that for `O=Cc1cn(Cc2ccc(Br)cc2)c2ccccc12`, “inactive”; that for `CCCCCSc1cc(O)c(C(CNC)C(C)C)cc1OC` (stereo unspecified), “inactive”. As for `CCC12CCN(CC3(O)CC3)C(Cc3ccc(O)cc31)C2(C)C` (stereo unspecified), the entry is “inactive”; as for `COC(=O)C1=C(c2cc3ccccc3s2)C[C@@H]2CC[C@H]1N2C(=O)NCc1ccc(C(F)(F)F)cc1`, “inactive”.

As for `COC(C)(C)CCCC(C)C/C=C/C(C)=C/C(=O)OC(C)C` (stereo unspecified), the outcome was inactive. The result for `CN(C)c1cc[n+](CC(O)C[n+]2ccc(N(C)C)cc2)cc1` reads “inactive”; that for `O=C(O)[C@H]1[C@H](CO)[C@H]2Cn3c(ccc(-c4ccncc4)c3=O)[C@@H]1N2C(=O)C1CCCCC1`, “inactive”; that for `CCOC(=O)C1=C(N)OC2=C(C(=O)CC(C)(C)C2)C12C(=O)Nc1ccccc12` (stereo unspecified), “inactive”. The result for `CCCCn1nnnc1C(c1cccc2ccccc12)N1CCC2(CC1)C(=O)NCN2c1ccccc1` (stereo unspecified) reads “inactive”; that for `Cc1c(C)c2ccc(OCC(=O)N3CCC(C(=O)O)(c4ccccc4)CC3)cc2oc1=O`, “inactive”; that for `CCOC(=O)c1ccc(N=Cc2c(O)n(-c3ccccc3F)c(=S)[nH]c2=O)cc1`, “inactive”. As for `O=C(Cc1cccnc1)N1CCCCN2[C@@H](CO)[C@@H](c3ccc(C#CC4(O)CCCC4)cc3)[C@@H]2C1`, the entry is “inactive”; as for `C=CCN1CC[C@]23c4c5ccc(O)c4OC2C(O)CC[C@@]3(O)[C@H]1C5` (stereo partly specified), “inactive”. For the compound `COc1ccc(OC)c(N2C(=O)CC(=O)NC2=O)c1`, the call was inactive. As for `Cc1c(OC(=O)N(C)C)ccc2c1O/C(=C\c1ccco1)C2=O`, the entry is “inactive”. As for `O=C(O)Cn1cc(/C=C2\C(=O)NC(=O)N(c3ccc(Br)cc3)C2=O)c2ccccc21`, the entry is “inactive”. Turning to `COC(=O)[C@]1(C)C[C@H]1[C@H](NP(=O)(c1ccccc1)c1ccccc1)c1ccccc1`, the outcome was inactive. The result for `Cc1ccccc1C(=O)N1Cc2ccccc2-n2nncc2C1` reads “inactive”; that for `CCN(CC)C(=O)[C@@H]1C=C2c3cccc4[nH]c(Br)c(c34)C[C@H]2N(C)C1`, “inactive”.
